Measurements from ChEMBL document CHEMBL1157539, “Thousands of chemical starting points for antimalarial lead identification” (Nature, 2010).

Key:
Type in all cases: functional
Plasmodium falciparum [1] = assay: GSK_TCMDC: Inhibition of Plasmodium falciparum 3D7 in whole red blood cells, using parasite LDH activity as an index of growth. Test compounds present at 2uM
Plasmodium falciparum [2] = assay: GSK_TCMDC: Inhibition of Plasmodium falciparum Dd2 in whole red blood cells, using parasite LDH activity as an index of growth. Test compounds present at 2uM
HepG2 = assay: GSK_TCMDC: Percent inhibition of human HepG2 cell line. Test compounds present at 10uM.

What does the source list for Cc1[nH]c(C)c(-c2ccc(OCc3ccc(OC(F)(F)F)cc3)nc2)c(=O)c1Br?
Inhibition (Plasmodium falciparum [1]): 98%; Inhibition (Plasmodium falciparum [2]): 97%; Inhibition (HepG2): 10%

Which Inhibition (Plasmodium falciparum [1]) does the source give for CCc1ccc(C(=O)NC(=O)c2ccccc2O)cc1 here?
Its Inhibition is 95%.

What about the Inhibition (Plasmodium falciparum [2]) of the same molecule?
Its Inhibition is 84%.

And the Inhibition (HepG2)?
The Inhibition was 0%.

How did the Inhibition (Plasmodium falciparum [1]) turn out when COC(=O)c1ccc(CCC(C)NCC(O)c2cccc(Cl)c2)cc1.Cl (stereo not drawn) was run?
The Inhibition was 100%.

What about the Inhibition (Plasmodium falciparum [2]) of the same molecule?
The Inhibition was 94%.

And the Inhibition (HepG2)?
Its Inhibition is 0%.

What does the source list for O=C(COc1ccccc1Cc1ccccc1)Nc1cc(Cl)ccc1-n1cncn1?
Inhibition (Plasmodium falciparum [1]): 92%; Inhibition (Plasmodium falciparum [2]): 93%; Inhibition (HepG2): 5%

For COc1ccc2c(=NN=Cc3ccc(OC)c4ccccc34)cc(C)[nH]c2c1, which Inhibition (Plasmodium falciparum [1]) is on record?
Its Inhibition is 100%.

And the Inhibition (Plasmodium falciparum [2])?
The Inhibition was 99%.

What about the Inhibition (HepG2) of the same molecule?
The Inhibition was 3%.

How did the Inhibition (Plasmodium falciparum [1]) turn out when COC(=O)C(=C(C)C)N1C(=O)[C@@H](NC(=O)OCc2ccccc2)[C@H]1SS[C@@H]1[C@H](NC(=O)OCc2ccccc2)C(=O)N1C(C(=O)OC)=C(C)C was run?
Its Inhibition is 97%.

What about the Inhibition (Plasmodium falciparum [2]) of the same molecule?
The Inhibition was 96%.

And the Inhibition (HepG2)?
Its Inhibition is 18%.

Which Inhibition (Plasmodium falciparum [1]) does the source give for CC(C)(C)c1ccc(C(=O)N2CCC3(CC2)C(=O)N(CC(=O)NCC2CCCO2)CN3c2ccccc2)cc1 (stereo not drawn) here?
The Inhibition was 100%.

And the Inhibition (Plasmodium falciparum [2])?
Its Inhibition is 100%.

What about the Inhibition (HepG2) of the same molecule?
The Inhibition was 8%.

For Cc1ccc2c(=NN=Cc3cccc(Cl)c3)cc(C)[nH]c2c1, which Inhibition (Plasmodium falciparum [1]) is on record?
Its Inhibition is 96%.

And the Inhibition (Plasmodium falciparum [2])?
The Inhibition was 52%.

What about the Inhibition (HepG2) of the same molecule?
Its Inhibition is 50%.

With NC1CCN(Cc2ccc(-c3ccc(-c4nc5ccccc5[nH]4)s3)cc2)C1.O=C(O)C(F)(F)F (stereo not drawn) as the molecule, how does the Inhibition (Plasmodium falciparum [1]) read?
Its Inhibition is 100%.

And the Inhibition (Plasmodium falciparum [2])?
The Inhibition was 99%.

And the Inhibition (HepG2)?
The Inhibition was 32%.

Which results are given for c1ccc(COc2ccc(C3CCCCC3)cc2)nc1?
Inhibition (Plasmodium falciparum [1]): 99%; Inhibition (Plasmodium falciparum [2]): 1%; Inhibition (HepG2): 0%

What does the source list for CCn1c(-c2nonc2N)nc2c(-c3cccc(NC(=O)Nc4ccc(C#N)cc4)c3)ncc(OCCCN)c21.O=C(O)C(F)(F)F?
Inhibition (Plasmodium falciparum [1]): 85%; Inhibition (Plasmodium falciparum [2]): 80%; Inhibition (HepG2): 1%
